33 sequences from PMC5869772, “Quantitative profiling of BATF family proteins/JUNB/IRF hetero-trimers using Spec-seq” can be followed below.

Holding throughout (assay): Spec-seq (EMSA and sequencing of bound and unbound bands); 100 nM BATFx-JUNB, 1 uM dsDNA library, 50 mM K acetate, 20 mM Tris-acetate, 10 mM Mg acetate, 100 ug/ml BSA, pH 7.9, 10% glycerol, 30 min on ice; native 9% PAGE at 4 C; low values mean tight binding
Common to all, as to settings: protein: recombinant;recombinant; tags: N-terminal mCherry-TEV, cleaved off;C-terminal 6His; copies: 1;1; dsDNA, one strand shown

The target in one assay is T1, BATF;JUNB (human;human, UniProt Q16520;P17275 1-125;148-347, |).
T1 sequence 1: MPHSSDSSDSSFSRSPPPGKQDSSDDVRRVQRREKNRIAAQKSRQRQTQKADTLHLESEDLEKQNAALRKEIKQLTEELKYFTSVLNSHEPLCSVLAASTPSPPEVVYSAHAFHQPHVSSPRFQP
T1 sequence 2: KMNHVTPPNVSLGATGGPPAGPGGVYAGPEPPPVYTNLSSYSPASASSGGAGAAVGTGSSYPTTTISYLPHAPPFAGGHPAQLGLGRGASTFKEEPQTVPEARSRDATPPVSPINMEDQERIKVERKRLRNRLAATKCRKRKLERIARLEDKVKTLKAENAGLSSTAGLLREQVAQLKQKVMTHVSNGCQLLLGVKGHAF
Put shortly: (§1)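 The protein, at 100 nM, was incubated with 1 μM double-stranded degenerate DNA library for 30 min on ice in NEB Cutsmart buffer with 10% glycerol, then resolved by native 9% PAGE at 4 °C. Excised bound and unbound bands were PCR-barcoded and Illumina-sequenced, and each sequence's relative binding energy in kT is −ln of its bound/unbound read-count ratio.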

In the next assay the target is T2, BATF2 (bZIP);JUNB (human;human, UniProt Q8N1L9;P17275 1-142;148-347, |).
T2 sequence 1: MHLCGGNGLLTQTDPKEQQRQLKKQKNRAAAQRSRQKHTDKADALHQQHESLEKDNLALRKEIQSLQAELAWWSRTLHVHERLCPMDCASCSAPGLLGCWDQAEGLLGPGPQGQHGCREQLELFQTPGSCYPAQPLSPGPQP
T2 sequence 2: T1 sequence 2
Put shortly:
as §1

The next assay has as its target T3, BATF3;JUNB (human;human, UniProt Q9NR55;P17275 1-127;148-347, |).
T3 sequence 1: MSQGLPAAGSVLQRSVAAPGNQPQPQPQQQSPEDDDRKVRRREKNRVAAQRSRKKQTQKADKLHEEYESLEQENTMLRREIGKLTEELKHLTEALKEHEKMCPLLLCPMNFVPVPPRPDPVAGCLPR
T3 sequence 2: T1 sequence 2
In outline:
as §1

Turning to “GATAGTCTCATTTTCACCCCGTGAAATTGTGTCATTGTTCCATTACAGTATCTGT”, the binding signal with BATF;JUNB was -0.292 kT; in the assay with BATF2 (bZIP);JUNB, -0.0836 kT; in the assay with BATF3;JUNB, -0.677 kT.
With “GATAGTCTCATTTTCACCCCGTGAAATGACTAAATTGTTCCATTACAGTATCTGT”, the binding signal with BATF;JUNB was -0.125 kT; with BATF2 (bZIP);JUNB it was 0.513 kT; with BATF3;JUNB, 0.0877 kT.
Consider “GATAGTCTCATTTTCACCCCGTGAAATTTAGTCATTGTTCCATTACAGTATCTGT”, for which the binding signal is -0.725 kT with BATF;JUNB, -0.038 kT with BATF2 (bZIP);JUNB and -0.503 kT in the assay with BATF3;JUNB.
“GATAGTCTCATTTTCACCCCGTGAAATGAGTCAATTGTTCCATTACAGTATCTGT”: the binding signal with BATF;JUNB was -0.554 kT; with BATF2 (bZIP);JUNB, 0.156 kT; in the assay with BATF3;JUNB, -0.486 kT.
The corresponding values for “GATAGTCTCATTTTCACCCCGTGAAACGGAGTCATTGTTCCATTACAGTATCTGT” are -0.207 kT, 0.313 kT and 0.06 kT.
For “GATAGTCTCATTTTCACCCCGTGAAATGACGTAATTGTTCCATTACAGTATCTGT”, the binding signal in the assay with BATF;JUNB is -0.759 kT; in the assay with BATF2 (bZIP);JUNB, -0.891 kT; in the assay with BATF3;JUNB, -1.44 kT.
On the same counts, the results for “GATAGTCTCATTTTCACCCCGTGAAATGACTCTTTTGTTCCATTACAGTATCTGT” are 0.109 kT, 0.673 kT and 0.524 kT.
The corresponding values for “GATAGTCTCATTTTCACCCCGTGAAATGACTTCATTGTTCCATTACAGTATCTGT” are -0.183 kT, 0.172 kT and -0.643 kT.
On the same counts, the results for “GATAGTCTCATTTTCACCCCGTGAAATGACGCAGTTGTTCCATTACAGTATCTGT” are -0.301 kT, 0.363 kT and -0.216 kT.
Regarding “GATAGTCTCATTTTCACCCCGTGAAACGACGTCATTGTTCCATTACAGTATCTGT”, the values for the binding signal with BATF;JUNB, in the assay with BATF2 (bZIP);JUNB and with BATF3;JUNB were -0.501 kT, -0.195 kT and -1.03 kT, respectively.
The corresponding values for “GATAGTCTCATTTTCACCCCGTGAAATGACGACATTGTTCCATTACAGTATCTGT” are -0.298 kT, 0.288 kT and -0.606 kT.
In the case of “GATAGTCTCATTTTCACCCCGTGAAAGTGTGTCATTGTTCCATTACAGTATCTGT”, the binding signal with BATF;JUNB is -0.342 kT; with BATF2 (bZIP);JUNB, -0.00937 kT; in the assay with BATF3;JUNB it was -0.359 kT.
The corresponding values for “GATAGTCTCATTTTCACCCCGTGAAATGAGTCGTTTGTTCCATTACAGTATCTGT” are -0.00852 kT, 0.968 kT and 0.536 kT.
On the same counts, the results for “GATAGTCTCATTTTCACCCCGTGAAACTTAGTCATTGTTCCATTACAGTATCTGT” are -0.834 kT, -0.172 kT and -0.762 kT.
As for “GATAGTCTCATTTTCACCCCGTGAAATGACTCAATTGTTCCATTACAGTATCTGT”, the binding signal was -0.531 kT with BATF;JUNB, -0.145 kT with BATF2 (bZIP);JUNB and -0.634 kT with BATF3;JUNB.
Take “GATAGTCTCATTTTCACCCCGTGAAATGACGGCATTGTTCCATTACAGTATCTGT”: the binding signal was -0.148 kT in the assay with BATF;JUNB, 0.419 kT with BATF2 (bZIP);JUNB and -0.439 kT in the assay with BATF3;JUNB.
With “GATAGTCTCATTTTCACCCCGTGAAATGCCGTCATTGTTCCATTACAGTATCTGT”, the binding signal in the assay with BATF;JUNB was -0.311 kT; with BATF2 (bZIP);JUNB, 0.122 kT; with BATF3;JUNB it was -0.649 kT.
On the same counts, the results for “GATAGTCTCATTTTCACCCCGTGAAATGAGTAAGTTGTTCCATTACAGTATCTGT” are -0.362 kT, 0.572 kT and 0.139 kT.
For the sequence “GATAGTCTCATTTTCACCCCGTGAAATGACTAATTTGTTCCATTACAGTATCTGT”, the results for the binding signal with BATF;JUNB, with BATF2 (bZIP);JUNB and with BATF3;JUNB were -0.506 kT, 0.0427 kT and -0.424 kT, respectively.
Take “GATAGTCTCATTTTCACCCCGTGAAATGACCTCATTGTTCCATTACAGTATCTGT”: the results for the binding signal in the assay with BATF;JUNB, in the assay with BATF2 (bZIP);JUNB and with BATF3;JUNB were -0.305 kT, 0.217 kT and -0.817 kT, respectively.
The corresponding values for “GATAGTCTCATTTTCACCCCGTGAAATCAGTCATTTGTTCCATTACAGTATCTGT” are -0.312 kT, 0.249 kT and -0.231 kT.
On the same counts, the results for “GATAGTCTCATTTTCACCCCGTGAAAAAGAGTCATTGTTCCATTACAGTATCTGT” are -0.185 kT, 0.233 kT and 0.0775 kT.
In the case of “GATAGTCTCATTTTCACCCCGTGAAATGAGTCCATTGTTCCATTACAGTATCTGT”, the binding signal was 0.0398 kT with BATF;JUNB, 1.1 kT in the assay with BATF2 (bZIP);JUNB and 0.51 kT with BATF3;JUNB.
On the same counts, the results for “GATAGTCTCATTTTCACCCCGTGAAATGAATCATTTGTTCCATTACAGTATCTGT” are -0.738 kT, -0.323 kT and -0.732 kT.
As for “GATAGTCTCATTTTCACCCCGTGAAATGAGTCTATTGTTCCATTACAGTATCTGT”, the binding signal with BATF;JUNB was -0.119 kT; with BATF2 (bZIP);JUNB, 1.33 kT; with BATF3;JUNB, 0.647 kT.
With “GATAGTCTCATTTTCACCCCGTGAAATGAGTGACTTGTTCCATTACAGTATCTGT”, the binding signal came to 0.0645 kT with BATF;JUNB, 0.827 kT with BATF2 (bZIP);JUNB and 0.384 kT with BATF3;JUNB.
On the same counts, the results for “GATAGTCTCATTTTCACCCCGTGAAATGACTAAGTTGTTCCATTACAGTATCTGT” are -0.456 kT, 0.286 kT and -0.104 kT.
On the same counts, the results for “GATAGTCTCATTTTCACCCCGTGAAATTACGTCATTGTTCCATTACAGTATCTGT” are -0.943 kT, -1.14 kT and -1.82 kT.
On the same counts, the results for “GATAGTCTCATTTTCACCCCGTGAAATGACTTATTTGTTCCATTACAGTATCTGT” are -0.08 kT, 0.489 kT and 0.185 kT.
In the case of “GATAGTCTCATTTTCACCCCGTGAAAATGAGTCATTGTTCCATTACAGTATCTGT”, the binding signal with BATF;JUNB is -1.25 kT; in the assay with BATF2 (bZIP);JUNB it was -1.01 kT; with BATF3;JUNB, -1.35 kT.
On the same counts, the results for “GATAGTCTCATTTTCACCCCGTGAAATGACTTACTTGTTCCATTACAGTATCTGT” are 0.0298 kT, 0.563 kT and 0.342 kT.
The corresponding values for “GATAGTCTCATTTTCACCCCGTGAAAGTGCGTCATTGTTCCATTACAGTATCTGT” are -0.695 kT, -0.267 kT and -0.851 kT.
With “GATAGTCTCATTTTCACCCCGTGAAATGACCCACTTGTTCCATTACAGTATCTGT”, the values for the binding signal with BATF;JUNB, with BATF2 (bZIP);JUNB and with BATF3;JUNB were 0.593 kT, 1.04 kT and 0.927 kT, respectively.
